We go through 1 molecule from PubChem BioAssay (NCATS).

Several values for one entry are separate records, joined by “and”; a condition that tells them apart may be missing. Identical values can stand only once. A number with no mark means an inactive call. Records with an inconclusive call do not appear. Activity calls are given as the source filed them. Calls come from the whole dose curve; as a rule, active = well fitted curve in the direction sought with a large enough effect; inconclusive = small, poorly fitted or top-dose-only effect, or another doubt; inactive = no such curve, though single readings can be large; an effect the other way counts as inactive or inconclusive.

Experiment [1] is described as follows: Cellular Toxicity (caspase-3) SHSY5Y (AID 657).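 Note: cells exposed to compound for 16 hours at 37 °C.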 The gist of the method: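 qHTS, SH-SY5Y, 1500 cells/well, 5 h pre-incubation 37 °C; compound 16 h 37 °C; Caspase-Glo 3/7 1 h RT; luminescence. Norm.: DMSO = 0, 10 uM staurosporine = 100%. Hill fit → AC50.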
The nature of experiment [2]: Cellular Toxicity (caspase-3) BJ (AID 658).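 Note: 0% = DMSO basal and 100% = 10 µM staurosporine.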 To be noted: Potency: caspase-3 activation. The gist of the method:
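Luminescent aminoluciferin-substrate cleavage reports caspase 3/7 activity in normal human BJ fibroblasts after 16 hr compound exposure at 37 °C. Normalized to DMSO (basal) and 10 uM staurosporine (100%); AC50 from Hill fit of concentration-response.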

Experiment [3] can be described thus: Cellular Toxicity (caspase-3) MRC-5 (AID 659).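 Note: 0% = DMSO basal and 100% = 10 µM staurosporine.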 The essentials: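 Luminescence from caspase-cleaved aminoluciferin substrate (Caspase-Glo 3/7, 1 hr RT) reports caspase 3/7 activity in MRC-5 lung fibroblasts after 16 hr compound exposure. Normalized to DMSO basal and 10 uM staurosporine as 100%; AC50 from Hill fits.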
Experiment [4] is described as follows: Cellular Toxicity (caspase-3) Mesangial (AID 660).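 Note: combined caspase 3 and 7 activity read by Caspase-Glo luminescence; cells exposed to compound for 16 h before the caspase read.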 The essentials:
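Mesangial cells, 1000/well, 5 h settle at 37 °C; compound 16 h, 37 °C; Caspase-Glo 3/7 reagent 20 min RT; luminescence. Norm.: DMSO = 0%, tamoxifen 100 uM = 100%. AC50, Hill fit.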

Experiment [5] is described as follows: Cellular Toxicity (caspase-3) SK-N-SH (AID 661).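 Note: 0% = DMSO basal and 100% = 10 µM staurosporine.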 The essentials: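 Human neuroblastoma SK-N-SH, 1500 cells/well, 5 hr pre-incubation, then compound 16 hr, 37 °C. Caspase-Glo 3/7 reagent, 1 hr RT, luminescence. Norm. to DMSO/10 uM staurosporine; Hill-fit AC50.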
A short description of experiment [6]: Cellular Toxicity (caspase-3) H-4-II-E (AID 663).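 Note: cells exposed to compound for 16 hr before readout.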 To be noted: Potency: caspase-3 activation. The gist of the method: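 Luminescence from caspase-cleaved aminoluciferin substrate, read 20 min after reagent addition, reports caspase 3/7 activation in rat H-4-II-E cells after 16 hr compound exposure. Normalized to DMSO (basal) and 100 uM tamoxifen (100%); AC50 from Hill fits.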

A short description of experiment [7]: Cellular Toxicity (caspase-3) Hek293 (AID 664).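 Note: cells exposed to compound for 16 h at 37 °C before readout.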 To be noted: HEK293 caspase-3 activation, DMSO = 0%, 100 µM tamoxifen = 100%; at 92.2 µM (top of the series). The gist of the method: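 Cells plated, 5 hr at 37 °C; compounds added; 16 hr at 37 °C; Caspase-Glo 3/7 reagent, 20 min RT; luminescence read. Activation expressed relative to DMSO and 100 uM tamoxifen, AC50 by Hill model.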

Experiment [8] in a line: Cellular Toxicity (caspase-3) N2a (AID 665).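 Note: compound exposure lasted 16 h at 37 °C before readout.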 The essentials:
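N2a cells, 1500/well, 5 h settle at 37 °C; cpd 16 h, 37 °C; Caspase-Glo 3/7, 1 h RT; luminescence. Norm: DMSO = 0, 10 uM staurosporine = 100%. AC50, Hill fit.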

The nature of experiment [9]: Cellular Toxicity (caspase-3) NIH 3T3 (AID 666).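 Note: 0% = DMSO basal and 100% = 100 µM tamoxifen stimulation.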 The essentials:
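Luminescence from aminoluciferin released by caspase-3/7 cleavage of a peptide substrate served as read-out. Mouse fibroblast NIH 3T3 cells were exposed to compounds over a concentration range for 16 hours, and AC50 values came from standard Hill modelling.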

A short description of experiment [10]: Cellular Toxicity (caspase-3) Renal Proximal Tubule (AID 667).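 Note: cells exposed to compound for 16 hours at 37 °C before detection; 0% = DMSO basal and 100% = 10 µM staurosporine.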 To be noted: Potency: caspase-3 activation. The essentials: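 AC50 derived by standard Hill fit of concentration-response data, normalized between DMSO basal and 10 uM staurosporine as 100% stimulation. Cells: primary rat kidney proximal tubule, 16 h treatment at 37 °C.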
In experiment [11] the target is Cytochrome P450 2C9 (Homo sapiens) (UniProt P11712). In words: qHTS Assay for Inhibitors and Substrates of Cytochrome P450 2C9 (AID 883). Note: % is set by controls: 0 for no effect and ±100 for the full control effect; nearly all actives have a fitted effect of over 60% in size. The essentials:
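CYP2C9 deoxyluciferin hydroxylation, 37C, 60 min with NADPH regeneration; 10nM enzyme, 100uM Luciferin-H (KM). Glo detection reagent stopped reaction; luminescence normalized to sulphaphenazole (57uM) full inhibition.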

For experiment [12], the target named is Cytochrome P450 3A4 (Homo sapiens) (UniProt P08684). In words: qHTS Assay for Inhibitors and Substrates of Cytochrome P450 3A4 (AID 884). Note: potency is the fitted concentration of half-maximal effect; nearly all actives have a fitted effect of over 50% in size. The gist of the method:
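20 nM human CYP3A4 with 25 uM Luciferin-PPXE (at KM) in 200 mM KPO4, preincubated 10 min with compound; NADPH regeneration started a 60 min RT reaction. Luciferin detected by luminescence, normalized to 57 uM ketoconazole as full inhibition.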

For experiment [13] the target is unchanged. In words: qHTS Assay for Activators of Cytochrome P450 3A4 (AID 885). Note: nearly all actives have a fitted effect of over 65% in size. The essentials:
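Steps: enzyme/substrate mix dispensed; compound added, 10 min RT; NADPH regeneration solution added, 60 min RT; luciferin detection buffer stops reaction; 20 min later luminescence measured.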
For orientation: qHTS replaces the single test concentration by a dilution series.

In experiment [14] the target is Cytochrome P450 2D6 (Homo sapiens) (UniProt P10635). In words: qHTS Assay for Inhibitors and Substrates of Cytochrome P450 2D6 (AID 891). Note: potency is the fitted concentration of half-maximal effect; nearly all actives have a fitted effect of over 60% in size. The gist of the method:
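Human CYP2D6 (5 nM) with 30 uM Luciferin-ME EGE (at Km) in 100 mM KPO4, compound preincubated 10 min, then NADPH regeneration system for 60 min at room temperature. Luciferin read by luminescence; normalized to 1.43 uM quinidine.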

Experiment [15] addresses Cytochrome P450 2C19 (Homo sapiens) (UniProt P33261). In words: qHTS Assay for Inhibitors and Substrates of Cytochrome P450 2C19 (AID 899). Note: % is set by controls: 0 for no effect and ±100 for the full control effect; nearly all actives have a fitted effect of over 60% in size. The essentials: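 In 50mM KPO4, the reaction held 5nM enzyme and KM-level (10uM) Luciferin-H EGE; it ran 60 min at 37C after NADPH regeneration and a 10 min compound preincubation. Luminescence values were scaled to 57uM ketoconazole as complete inhibition.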

A short description of experiment [16]: MultiTox-Fluor Cytotoxicity Assay - LYMP1-001 - Dead Cells (AID 946). The essentials:
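Seed 2500 LYMP1-001 cells/well, incubate 5 hr at 37 C; add compound, 16 hr at 37 C; add MultiTox-Fluor reagent, 60 min RT; read dead-cell fluorescence Ex/Em=485/520. Normalize to DMSO and 15 uM tetraoctylammonium bromide.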

A short description of experiment [17]: MultiTox-Fluor Cytotoxicity Assay - LYMP1-001 - Live Cells (AID 947). Note: potency is the fitted concentration of half-maximal effect.
Experiment [18] in a line: Cell Viability - LYMP1-002 - Assay at 16 hr (AID 948). Note: potency is the fitted concentration of half-maximal effect. The gist of the method: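 Seed 2500 LYMP1-002 cells per well in complete medium and hold 5 hr at 37 C. Add compound across a concentration series and incubate 16 hr at 37 C. Add CellTiter-Glo, wait 30 min at room temperature, read luminescence.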
The nature of experiment [19]: MultiTox-Fluor Cytotoxicity Assay - LYMP1-002 - Dead Cells (AID 960). Note: nearly all actives have a fitted effect of over 60% in size. The essentials:
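LYMP1-002 cells 2500/well; 5 hr 37 C pre-incubation; compound 16 hr 37 C; MultiTox-Fluor reagent 60 min RT; dead-cell fluor Ex/Em 485/520. Norm. to DMSO (0%) vs 15 uM tetraoctylammonium bromide (100%); Hill AC50.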

Chain of Cytochrome P450 3A4 (Homo sapiens) (P08684 whole entry, looked up): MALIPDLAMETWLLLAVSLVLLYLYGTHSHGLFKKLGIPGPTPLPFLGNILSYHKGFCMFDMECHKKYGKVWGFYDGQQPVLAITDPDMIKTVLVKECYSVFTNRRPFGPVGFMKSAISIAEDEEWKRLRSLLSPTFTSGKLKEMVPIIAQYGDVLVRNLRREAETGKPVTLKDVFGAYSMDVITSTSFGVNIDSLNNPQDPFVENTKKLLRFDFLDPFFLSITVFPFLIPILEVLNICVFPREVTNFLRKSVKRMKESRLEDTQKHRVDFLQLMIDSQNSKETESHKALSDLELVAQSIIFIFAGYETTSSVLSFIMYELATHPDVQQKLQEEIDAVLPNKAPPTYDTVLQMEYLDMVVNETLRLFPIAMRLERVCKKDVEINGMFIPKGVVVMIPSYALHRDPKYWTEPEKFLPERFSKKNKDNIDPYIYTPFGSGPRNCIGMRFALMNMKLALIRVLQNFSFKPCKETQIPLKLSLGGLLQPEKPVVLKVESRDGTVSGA
Chain of Cytochrome P450 2C19 (Homo sapiens) (P33261 whole entry, looked up): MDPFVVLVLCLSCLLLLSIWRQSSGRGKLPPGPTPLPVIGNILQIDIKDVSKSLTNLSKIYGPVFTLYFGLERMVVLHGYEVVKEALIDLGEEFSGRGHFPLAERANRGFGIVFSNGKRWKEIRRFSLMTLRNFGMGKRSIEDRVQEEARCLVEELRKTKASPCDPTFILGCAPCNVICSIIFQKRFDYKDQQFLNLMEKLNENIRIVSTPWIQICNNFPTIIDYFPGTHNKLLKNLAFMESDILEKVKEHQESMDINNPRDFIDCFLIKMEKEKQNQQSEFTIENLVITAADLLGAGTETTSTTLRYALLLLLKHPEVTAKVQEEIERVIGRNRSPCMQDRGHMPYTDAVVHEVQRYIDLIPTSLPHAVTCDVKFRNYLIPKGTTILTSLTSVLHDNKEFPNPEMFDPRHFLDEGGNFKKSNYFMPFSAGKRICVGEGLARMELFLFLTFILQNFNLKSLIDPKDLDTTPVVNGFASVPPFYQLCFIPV
Chain of Cytochrome P450 2D6 (Homo sapiens) (P10635 whole entry, looked up): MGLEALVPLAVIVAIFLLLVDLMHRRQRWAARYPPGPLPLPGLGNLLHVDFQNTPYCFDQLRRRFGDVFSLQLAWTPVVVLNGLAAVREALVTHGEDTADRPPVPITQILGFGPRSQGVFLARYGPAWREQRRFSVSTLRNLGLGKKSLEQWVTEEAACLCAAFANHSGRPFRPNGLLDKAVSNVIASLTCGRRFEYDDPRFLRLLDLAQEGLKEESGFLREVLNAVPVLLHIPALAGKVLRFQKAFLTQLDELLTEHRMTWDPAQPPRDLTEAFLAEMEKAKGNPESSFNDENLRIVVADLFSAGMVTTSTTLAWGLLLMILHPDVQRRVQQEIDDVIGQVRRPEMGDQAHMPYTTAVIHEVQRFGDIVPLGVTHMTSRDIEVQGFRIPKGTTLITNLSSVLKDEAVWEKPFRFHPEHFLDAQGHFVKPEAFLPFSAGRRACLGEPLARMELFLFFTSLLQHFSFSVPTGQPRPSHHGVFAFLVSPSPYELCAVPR
Chain of Cytochrome P450 2C9 (Homo sapiens) (P11712 whole entry, looked up): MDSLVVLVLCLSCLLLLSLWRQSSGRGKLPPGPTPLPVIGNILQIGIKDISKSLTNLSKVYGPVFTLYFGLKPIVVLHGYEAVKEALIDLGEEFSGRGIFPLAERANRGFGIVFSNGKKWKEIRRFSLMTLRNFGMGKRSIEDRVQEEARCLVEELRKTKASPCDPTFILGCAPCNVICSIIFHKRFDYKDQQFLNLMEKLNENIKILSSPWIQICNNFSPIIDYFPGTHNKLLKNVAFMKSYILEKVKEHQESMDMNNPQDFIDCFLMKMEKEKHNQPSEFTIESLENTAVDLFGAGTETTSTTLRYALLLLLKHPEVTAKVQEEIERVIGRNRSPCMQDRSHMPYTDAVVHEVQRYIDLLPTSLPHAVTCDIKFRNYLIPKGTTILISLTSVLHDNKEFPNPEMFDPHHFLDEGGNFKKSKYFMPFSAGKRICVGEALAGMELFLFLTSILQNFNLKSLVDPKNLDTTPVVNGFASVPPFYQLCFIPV

On to `N=C1C=CC(=C(c2ccc(N)cc2)c2ccc(N)cc2)C=C1`, for which the Potency result in experiment [1], in [2], in experiment [6], in [10], in [11] and in experiment [13] was “inactive” throughout. The Potency entry in experiment [15], in experiment [16] and in experiment [19] was “inactive” in each case. In addition, the molecule was called inactive in [3], in experiment [4], in experiment [5], in experiment [8] and in [9]. In addition, in [7], the caspase-3 activation is -1.95%. In addition, the Potency is 12.6 µM (active) and 3.16 µM (active) in experiment [12]; 1.58 µM (active) in experiment [14]; 15.8 µM (active) in [17]; 25.1 µM (active) in experiment [18].
